{
  "source": "PubChem BioAssay (Tox21)",
  "note": "Records with an inconclusive call do not appear. Where a call stands in place of a potency, no number is given. Values without a mark were called inactive. Calls of active or inactive are those of the source. Calls come from the whole dose curve. Residues, ends and D or L forms follow the SMILES beside them.",
  "data": [
    {"molecular_target": "Acetylcholinesterase (Homo sapiens) (UniProt P22303)", "sequence (P22303 whole entry, looked up)": "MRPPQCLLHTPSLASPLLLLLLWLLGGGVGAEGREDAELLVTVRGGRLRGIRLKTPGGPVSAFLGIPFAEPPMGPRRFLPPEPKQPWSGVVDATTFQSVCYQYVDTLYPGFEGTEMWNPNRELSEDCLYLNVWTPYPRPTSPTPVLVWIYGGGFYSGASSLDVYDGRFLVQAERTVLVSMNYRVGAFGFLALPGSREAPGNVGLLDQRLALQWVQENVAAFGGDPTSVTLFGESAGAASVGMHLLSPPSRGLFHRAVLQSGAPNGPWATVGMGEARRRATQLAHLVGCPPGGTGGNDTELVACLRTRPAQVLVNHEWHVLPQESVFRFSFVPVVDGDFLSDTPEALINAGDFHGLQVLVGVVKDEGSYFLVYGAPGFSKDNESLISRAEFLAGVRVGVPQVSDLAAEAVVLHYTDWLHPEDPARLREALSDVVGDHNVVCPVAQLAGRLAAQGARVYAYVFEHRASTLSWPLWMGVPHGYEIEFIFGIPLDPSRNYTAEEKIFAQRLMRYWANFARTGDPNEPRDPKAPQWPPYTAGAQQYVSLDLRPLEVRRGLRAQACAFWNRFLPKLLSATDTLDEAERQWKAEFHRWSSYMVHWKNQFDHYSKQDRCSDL", "experiment": "Acetylcholinesterase (AChE) small molecule antagonists: fluorescence cell-based qHTS assay (AID 1347398); note: nearly all actives have a fitted effect of over 50% in size", "conditions": "SH-SY5Y cells; Potency: AChE activity; outcome: AChE activity; series mostly up to 115 µM", "description": "National Center for Advancing Translational Sciences [NCATS]\nDivision of Preclinical Innovation [DPI]\nU.S. Environmental Protection Agency [EPA]\nNational Institutes of Environmental Health Sciences [NIEHS]\nNational Toxicology Program [NTP]\nU.S. Food and Drug Administration [FDA]\nAcetylcholinesterase (AChE) is the primary cholinesterase in the body that hydrolyzes a key neurotransmitter, acetylcholine. Inhibition of AChE activity can lead to neurotoxicity. Known inhibitors of AChE include organophosphorous pesticides (OP), chemical warfare agents, drugs, and various phytochemicals.\nA homogenous cell-based assay using Amplitetrade mark Fluorimetric Acetylcholinesterase Assay Kit *Green Fluorescence* (AAT Bioquest, Sunnyvale, CA) was used to evaluate the chemicals in the Tox21 10K library that inhibit AChE activity. The assay uses Thiolite Green to quantify the thiocholine produced from the hydrolysis of acetylthiocholine by AChE from the SH-SY5Y cells. AChE can hydrolyze acetylthiocholine to create thiocholine. Thiolite Green is fluorescent when reacting with thiocholine. It has spectral properties similar to those of fluorescein. The fluorescence intensity of Thiolite Green is used to measure AChE activity. Its signal can be easily read by a fluorescence microplate reader at Ex/Em = 490/520 nm.\nTox21 Assay Protocol Summary:\nFor cell-based AChE assay, 2,000 SH-SY5Y cells in 4 uL/well were dispensed into black, clear-bottom 1536-well plates using a Multidrop Combi (Thermo Scientific) dispenser. The assay plates were incubated overnight at 37 C to allow cells to attach to the wells, followed by the transfer of 23 nL compound or DMSO (vehicle control) by a Pintool station (Wako Automation, CA). The plates were incubated for 30 min at 37 C and 5% CO2, followed by the addition of 4 uL of detection cocktail solution (ThioliteGreen, acetylthiocholine) into each well using Flying Reagent Dispenser (Beckman Coulter, CA) and then following 40 min incubation at room temperature. Fluorescent intensity (Ex/Em = 490/520 nm) was measured using an Envision plate reader (PerkinElmer, MA).", "values": [
      {"smiles": "NC(N)=NC(N)=NCCc1ccccc1", "Potency": "inactive"},
      {"smiles": "CC(O)c1ccccc1", "note": "(stereo not given)", "Potency": "inactive"},
      {"smiles": "CC(CC=O)c1ccccc1", "note": "(stereo not given)", "Potency": "inactive"},
      {"smiles": "BrC1CCC(Br)C(Br)CCC(Br)C(Br)CCC1Br", "note": "(stereo not given)", "Potency": "inactive"},
      {"smiles": "NC(CO)C(=O)NNCc1ccc(O)c(O)c1O", "note": "(stereo not given)", "Potency": "inactive"},
      {"smiles": "O=C(O)C(=O)Cc1ccccc1", "Potency": "inactive"},
      {"smiles": "COC(=O)[C@H](Cc1ccccc1)NC(=O)[C@@H](N)CC(=O)O", "note": "(H-Asp-Phe-OMe)", "Potency": "inactive"},
      {"smiles": "CCOC(=O)NCCC[Si](OCC)(OCC)OCC", "Potency": "inactive"},
      {"smiles": "O=C(O)CSCC(=O)NC1CCSC1=O", "note": "(stereo not given)", "Potency": "inactive"},
      {"smiles": "CC1=C(C(=O)O)N2C(=O)[C@@H](NC(=O)[C@H](N)c3ccccc3)[C@H]2SC1", "Potency": "inactive"},
      {"smiles": "CC1=CC2C3CC(C=C3C)C2C1", "note": "(stereo not given)", "Potency": "inactive"},
      {"smiles": "C=C(C)C(=O)OCCCCCCCCCC", "Potency": "inactive"},
      {"smiles": "CCCCN(CCN(CCCC)C(=O)N1CCOCC1)C(=O)N1CCOCC1", "Potency": "inactive"},
      {"smiles": "C=CCc1ccc(O)c(OC)c1", "Potency": "inactive"},
      {"smiles": "CCCCCCCCSCC", "Potency": "inactive"},
      {"smiles": "Brc1ccc(Br)c(Br)c1", "Potency": "inactive"},
      {"smiles": "CCCCC(C=O)CC", "note": "(stereo not given)", "Potency": "inactive"},
      {"smiles": "CC(C)=CCC[C@](C)(O)[C@@H]1CC=C(C)CC1", "Potency": "inactive"},
      {"smiles": "Cc1nnc(C(=O)NC(C)(C)c2nc(C(=O)NCc3ccc(F)cc3)c(O)c(=O)n2C)o1", "Potency": "inactive"},
      {"smiles": "O=C(O)CCSCCC(=O)O", "Potency": "inactive"},
      {"smiles": "CCC(=O)CC(C)CC", "note": "(stereo not given)", "activity change, negative = inhibition": "1.06% [at 0.439 µM]"},
      {"smiles": "CCCCCCCCCCCCCO", "Potency": "inactive"},
      {"smiles": "O=C(OCCCCCCOC(=O)c1ccccc1)c1ccccc1", "Potency": "inactive"},
      {"smiles": "Cc1cc(Nc2ccc(O)cc2)ccc1N", "Potency": "inactive"},
      {"smiles": "CCCCCC/C=C/CCCCCCCC(=O)O", "Potency": "inactive"},
      {"smiles": "CCc1cccc2c3c([nH]c12)C(CC)(CC(=O)O)OCC3", "note": "(stereo not given)", "Potency": "inactive"},
      {"smiles": "CCCCCCC(O)CCCCCCCCCCC(=O)O", "note": "(stereo not given)", "Potency": "inactive"},
      {"smiles": "O=C(Nc1ccccc1-c1ccc(Cl)cc1)c1cccnc1Cl", "Potency": "inactive"},
      {"smiles": "Cc1ccc(C(=O)O)cc1[N+](=O)[O-]", "Potency": "inactive"},
      {"smiles": "CCc1cccc(CC)c1", "Potency": "inactive"},
      {"smiles": "CCC(=O)C1CC(C(C)C)CC=C1C", "note": "(stereo not given)", "Potency": "inactive"},
      {"smiles": "COc1c2ccoc2cc2oc(=O)ccc12", "Potency": "inactive"},
      {"smiles": "CC(C)c1ccccc1O", "Potency": "inactive"},
      {"smiles": "OB(O)O", "Potency": "inactive"},
      {"smiles": "CCOCC(=O)O", "Potency": "inactive"},
      {"smiles": "O=C=NCCCCCCN=C=O", "Potency": "inactive"},
      {"smiles": "N[C@@H](Cc1cc(I)c(Oc2cc(I)c(O)c(I)c2)c(I)c1)C(=O)O", "Potency": "inactive"},
      {"smiles": "CC(=O)OCCOCCOCCOC(C)=O", "Potency": "inactive"},
      {"smiles": "CC(C)OCCO", "Potency": "inactive"},
      {"smiles": "CCOc1ccc(OCC)c(Cl)c1", "Potency": "inactive"}
    ]}
  ]
}
